From the supplement of paper PMC3334620
Over roughly 33,000 sequences, “E-score (-0.5 to 0.5)” has its median near -0.013; the highest 2% begin near 0.3. The list comes from a sample in which the highest values are over-represented; it also holds similar and randomly drawn sequences.

Target: T1, Msn1 (UniProt P22148)
T1 sequence: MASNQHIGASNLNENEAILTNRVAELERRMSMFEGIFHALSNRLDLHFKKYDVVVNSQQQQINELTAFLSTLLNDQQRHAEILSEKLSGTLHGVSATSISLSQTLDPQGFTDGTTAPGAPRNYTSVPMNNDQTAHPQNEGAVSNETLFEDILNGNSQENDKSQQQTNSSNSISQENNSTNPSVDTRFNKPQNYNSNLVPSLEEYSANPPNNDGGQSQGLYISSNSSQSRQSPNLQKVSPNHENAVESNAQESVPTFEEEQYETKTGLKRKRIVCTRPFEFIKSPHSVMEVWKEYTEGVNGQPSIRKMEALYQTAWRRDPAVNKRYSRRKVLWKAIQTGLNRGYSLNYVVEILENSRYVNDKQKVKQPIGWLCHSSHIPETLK
Experiment: PBM E-score (8-mer binding enrichment) (E-score (-0.5 to 0.5)); higher = stronger / more preferred TF binding
Conditions: protein concentration: 200 nM; construct: GST-full length
Procedure: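 Universal 'all 10-mer' protein binding microarrays (Agilent AMADID 015681) probed with GST-tagged S. cerevisiae TFs (full-length or DBD) made by in vitro transcription/translation (PURExpress), about 100-200 nM. Bound TF was detected with fluorescent anti-GST. Each ungapped 8-mer (which stands for itself and its reverse complement) is scored by the PBM enrichment score (E-score), a modified Wilcoxon-Mann-Whitney statistic from -0.5 to +0.5, computed with the Universal PBM Analysis Suite. Scale: above 0.35 generally sequence-specific binding.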

Sequence	PBM E-score
CACTTTCC	-0.221
AAATTGTT	0.143
AAATGTTG	-0.0982
GCGGTAGC	0.041
CACTGCCG	0.0826
CTGTCCTC	0.197
AATTAATA	0.352
GACGGACC	-0.0404
CGGACGAA	0.337
CGTGTCCA	0.424
AAGCTGCG	0.00828
GCAGTAGC	-0.289
CGCCAACG	-0.126
CTGCAAGC	-0.17
CGAATAAA	0.309
ATGTAAAG	-0.0428
GCGTGTCA	0.136
ATGAGACC	-0.0403
GACACGGC	0.197
CGGACACG	0.338
AACATATC	0.0631
ATGGTGGG	-0.316
AAGACAAT	0.409
CCCTCTTC	-0.288
AAAATGGG	0.182

Sequence	PBM E-score
GTGTCATA	0.292
ACGGGACC	-0.247
AGGTAACA	0.113
CAAAGACC	-0.0488
CCACGACA	0.179
AATGCGGG	0.145
AGAGCGAA	-0.00578
CTGTCACA	0.0788
CGTTGGAA	-0.0918
TCCTTCGA	0.11
CCATACCA	0.0887
AGTGGTCG	-0.0675
AACGACAG	-0.0454
TGTACAAA	0.392
GCTTCTAC	-0.0502
CCCTAAAC	-0.171
ACGACATA	0.319
CTCACCCA	-0.0776
ATCGGACC	0.0183
GATTGCAC	0.0495
ATTTTGTA	0.209
CGTTTGTA	0.189
ACCAGTCA	-0.0816
GCGCGCGC	0.333
GACAAGAC	0.311

Sequence	PBM E-score
AATGTCGT	0.442
GCAAATGA	-0.0127
GAGTAATC	-0.128
CGGACAGC	0.182
AGTCGCTA	-0.0278
GTGTCTTA	0.04
CAGGTAAC	-0.0911
ATGTGACA	0.305
ATGTCACA	0.363
AGAGGTTG	-0.182
ACATATTC	0.34
GCTTGTCA	0.209
ACGGACGA	0.0949
ATCGCGTA	-0.176
ATTTTGTC	0.468
CCGCTCGA	-0.143
GATACAAA	0.313
CACAATAC	-0.0413
AGGCACCC	-0.241
ATCTGTCG	0.0829
ACATACAG	0.167
AACGGACA	0.344
AGTTCTCC	-0.205
CGAGAGTC	-0.131
CTGGCAGC	-0.271

Sequence	PBM E-score
GGGGTGCA	-0.0694
CGTCCTGA	0.102
AGCCAGAC	-0.072
AGAACAAG	0.151
CAAGGACG	0.148
ACGGTCGG	-0.0232
CTACGACA	0.311
AACAAGAC	0.135
AGTACAAT	0.29
AAAGATAT	0.113
AAATTCGT	0.256
ATCCCACG	-0.0996
CTGTCATC	0.0737
CTGGGAAA	-0.203
GGAGACAC	0.0421
TGCGACCA	0.0994
ACAATACA	0.0447
ACAGACAA	0.44
CCCAGGAC	0.0729
ATACGACA	0.133
CACATGTG	-0.149
ACATAAAA	0.178
ATTAATTA	0.0938
TTCCAAAA	0.192
AGGTACCA	-0.036

Sequence	PBM E-score
ACCTAACG	-0.203
ACATTTAA	0.324
GGACAATA	0.464
CGCGGACC	0.0148
AAGTACCA	0.107
ATAATGTC	0.427
CACATAAC	0.0195
ACCCTTAT	-0.0336
CCAGACAG	-0.094
GATTTGTA	0.31
GCGCTATA	-0.036
CCCAGCCA	-0.156
ACGAAGCT	-0.0736
AAAAATTC	0.182
GAAATTAA	0.34
ACAGCGTG	0.0507
AATTTGTG	0.186
AAGGACTA	-0.00885
ACAACCCA	0.0013
TCGACACA	0.133
ACTAAAAG	0.0984
GGTTTGCA	-0.172
ACATGTAA	0.255
AATGGCTA	-0.0496
GTTAGAAA	-0.0269

Sequence	PBM E-score
TGTCCACA	0.455
CGTCTCAA	0.00785
AGAAGCGG	-0.101
AGAGACAG	0.0165
CTATGAGA	-0.0425
CATATGCC	0.00819
GTAAGGAC	0.268
AGCACACG	-0.0792
AATACCCA	-0.0704
CTACATTC	-0.121
GTTTAGCA	0.0757
ACACATTG	0.171
CTACAAAA	0.0933
ATGGGACA	0.429
CTAGTAGC	-0.165
GCCGGACC	-0.0867
ACTAGGAC	0.426
GTCGCGAC	0.349
ACAGGACG	0.0345
AAAAAAGC	-0.0879
AAAATTCA	0.308
CAAGCGCA	0.185
ACATGGAC	0.326
CGGTGTCC	0.304
ATTCGTCC	0.323

Sequence	PBM E-score
CGCTCTAC	-0.0195
ATTTTGAA	0.126
ACCCGCGC	0.0994
GATGGCGC	-0.252
ACAAACAG	0.276
TACATTGA	0.105
AAATAGCA	-0.00406
AAAATTCG	0.232
CGGTCCTA	-0.185
GATTGTCA	0.245
ACAATTGT	0.363
CATGACAA	0.383
CCGCTGAG	0.00458
TCATCCGA	0.183
ATAGACTA	0.00413
ACATGTCG	0.311
TACAAATA	0.281
ATACCCAA	0.195
TAGACACA	0.163
AGACAAAC	0.446
AATTCATC	-0.22
AAGCTAAA	0.12
